Screening results (PubChem)
A selection: hits, their analogues and other compounds. The true share with any hit is near 2.4%.
D2 PAM-1: positive allosteric modulators of human D2 dopamine receptor | potentiation, % at 10 µM | 0.34% of 340,000 active | P14416 | AID 485347 | HEK293 T-REx D2, calcium flux, EC20 dopamine potentiation;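 active means potentiation over 3 SD above the plate norm, cut at about 30% in these data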
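Potentiation of an EC20 dopamine calcium response measured kinetically over 180 s, after a preceding 180 s compound-only read flagging agonists. Cells: inducible Hek293 Trex D2 line, 4000/well, cultured overnight at 30 C before dye loading.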
D2 PAM-2: positive allosteric modulators of human D2 dopamine receptor; P14416; DiscoveRx D2 beta-arrestin cells, luminescence, 90 min; 100% = 57 uM dopamine signal; potentiation, % (test concentration not listed); 0.23% of 360,000 active; in the data active means potentiation above about 50%; inconclusive means mostly about 30% to 49%
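PathHunter beta-arrestin assay in DiscoveRx D2 cells. Compounds were added with an EC20 of dopamine (50 nM final) for 90 min at 37 deg C. Luminescence was read 1 h after detection reagent, with 57 uM dopamine as the EC100 control.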
D2 ag-1: human D2 receptor agonism in beta-arrestin assay; P14416; 0.084% of 360,000 active; AID 624465; DiscoveRx PathHunter D2 beta-arrestin, luminescence, 90 min; 100% = 57 uM dopamine signal; activation, % (test concentration not listed); in the data active means activation above about 40%; inconclusive means between about 15% and that limit
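Agonist mode: compounds alone added to overnight-plated D2 PathHunter cells for 90 min at 37 C, with 57 uM final dopamine (EC100) defining full response. Beta-arrestin recruitment detected by chemiluminescent reagent, read after 1 h at ambient temperature.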
D2 antag: antagonists of human D2 dopamine receptor. HEK293 TREx D2 cells, calcium flux, dopamine EC80. inhibition, % at 10 µM. 2% of 340,000 active. AID 485344; in the data active means inhibition above about 30%; inactive means below that, where a call was filed
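Tetracycline-induced HEK293 T-REx cells expressing D2 force-coupled to calcium signalling were dye-loaded, exposed to compound for 180 s, then challenged with an EC80 of dopamine; calcium flux was followed kinetically for a further 180 s.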
D2 ag-2: activates the human D2 dopamine receptor | AID 485358 | activation, % at 2 µM | P14416 | 0.53% of 340,000 active | HEK293 T-REx D2 cells, calcium flux agonist mode;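 active means activation over 3 SD above normal in the single-dose calcium agonist read, cut at about 30% in these data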
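Agonism scored from kinetic calcium signal (1 read/sec, 180 s) following compound pin transfer, after a 10 s baseline. Cells: HEK293 Trex line expressing inducible D2 receptor coupled to calcium, dye-loaded after overnight culture at 30 C.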
D3 ag: confirmation of human D3 dopamine receptor agonists, beta-arrestin; DiscoveRx D3 beta-arrestin cells, luminescence, 90 min; AID 720506; 4% of 2,300 active; shares compounds with D2 ag-2; Potency, µM (series often up to 76.9 µM), most hits filed as activators; further: nearly all actives have a fitted effect of over 70% in size
Target sequence (P35462 whole entry, looked up): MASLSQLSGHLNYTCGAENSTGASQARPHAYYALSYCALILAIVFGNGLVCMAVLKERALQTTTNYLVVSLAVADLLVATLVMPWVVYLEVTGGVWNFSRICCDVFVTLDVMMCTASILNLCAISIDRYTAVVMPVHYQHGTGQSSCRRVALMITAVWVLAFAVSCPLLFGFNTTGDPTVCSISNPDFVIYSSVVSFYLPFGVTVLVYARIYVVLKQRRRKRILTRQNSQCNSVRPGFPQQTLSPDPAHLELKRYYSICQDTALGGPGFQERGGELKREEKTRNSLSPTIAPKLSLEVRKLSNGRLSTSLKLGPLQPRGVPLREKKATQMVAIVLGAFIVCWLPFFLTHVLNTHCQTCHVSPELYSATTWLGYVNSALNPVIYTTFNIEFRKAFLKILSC
D2 ag-3: D2 receptor agonism, beta-arrestin counterscreen. DiscoveRx PathHunter D2 beta-arrestin, luminescence, 90 min; response scale: percent relative to full dopamine signal. 5.9% of 2,300 active. shares compounds with D2 ag-2. Potency, µM (series often up to 76.9 µM), actives largely listed as activators; further: nearly all actives have a fitted effect of over 70% in size
Hits are given with their value; n = inactive; u = inconclusive; x = no result given. Unless noted, the call rests on the fitted dose curve; in most records, active means well fitted activation curve with a large enough effect; inconclusive means small, poorly fitted or top-dose-only effect; inactive means flat fitted curve, though single readings scatter.

SMILES	D2 PAM-1	D2 PAM-2	D2 ag-1	D2 antag	D2 ag-2	D3 ag	D2 ag-3
CCCCNC(=S)Nc1ccc(Cl)cc1	n	n	n	n	n	x	x
Cc1ccc(NC(=O)C(C)OC(=O)Cn2cnc3ccccc3c2=O)cc1 (centres undefined)	n	n	n	n	n	x	x
Cc1ccc2nc(NCC(=O)O)nc(-c3ccccc3)c2c1	n	n	n	n	n	x	x
COc1cccc(OCC(O)CN2CCOCC2)c1 (centres undefined)	n	n	n	n	n	x	x
CCN(c1cc(C)cc(C)c1)S(=O)(=O)c1nnc(NC(=O)c2cccc(F)c2)s1	n	x	x	x	n	x	x
COc1cc(C2NC(=O)NC(C)=C2C(=O)OCc2ccc(C)cc2)cc(OC)c1OC (centres undefined)	n	n	n	35	n	n	n
CN1C/C(=C/c2ccsc2)C(=O)/C(=C/c2ccsc2)C1	n	n	n	44	69	n	n
COc1cc(-c2noc(C)c2C#CC2(O)CCCCC2)cc(OC)c1OC	n	n	n	n	72	n	n
COc1ccc(CNCCNC(=O)c2cccs2)cc1OC	n	n	n	39	60	n	n
Cc1ccsc1/C=N/NC(=O)c1cccs1	n	n	n	n	n	x	x
CCc1ccc(C(=O)NN(C(=O)c2ccc(CC)cc2)C(C)(C)C)cc1	n	n	n	n	n	x	x
O=C(CCC(=O)c1ccccc1)NCCc1c[nH]c2ccccc12	n	n	n	n	66	n	n
CCN1CCc2c(sc(NC(=S)NC(=O)c3ccc(Cl)cc3)c2C(N)=O)C1	n	n	n	n	44	n	n
COc1ccccc1C(=O)NCC(=O)N/N=C/c1cn[nH]c1-c1ccccc1	n	n	n	n	67	n	n
COc1cccc(NC(=O)CN(C)C(=O)CCC(=O)c2cc(C)sc2C)c1	n	n	n	n	n	n	n
O=C(Nc1ccnn1C1CCN(C/C=C/c2ccccc2)CC1)C1CCCC1	n	n	n	n	58	n	n
COc1cccc(NC(=O)c2ccc3nc(Cc4ccccc4)oc3c2)c1	n	x	x	x	n	x	x
CN(C)S(=O)(=O)c1cccc(NC(=O)CNc2cccc(S(=O)(=O)N3CCCCC3)c2)c1	x	n	n	x	x	x	x
COc1ccc(OC)c(NC(=O)C2CCN(S(=O)(=O)c3c(C)noc3C)CC2)c1	n	n	n	n	n	x	x
CC(=O)Nc1cc(NC(C)=O)c2nc(N)sc2c1	n	n	n	n	n	n	n
CCC1CCCCN1C(=O)Cn1c(=O)n(CCCCCC(=O)NCc2ccccc2Cl)c(=O)c2sccc21 (centres undefined)	n	x	x	x	n	x	x
O=C(CSC1=NS(=O)(=O)c2ccccc2N1)NCCc1ccccc1	n	n	n	n	n	n	n
CCOc1ccc2ccccc2c1/C=N\NC(=O)OC	n	n	n	n	n	x	x
COc1ccc(C(=O)Nc2nc3n(n2)C(c2ccc(F)cc2)C=C(c2ccc(Cl)cc2)N3)cc1 (centres undefined)	x	x	x	x	n	x	x
CCN(CC(=O)Nc1ccc(OC)cc1)C(=O)Cc1ccc(OC)c(S(=O)(=O)N2CCOCC2)c1	n	n	n	n	n	n	n
SMILES	D2 PAM-1	D2 PAM-2	D2 ag-1	D2 antag	D2 ag-2	D3 ag	D2 ag-3
Cn1c(=O)c2c(-c3ccccc3Cl)n(-c3cc(Cl)ccc3O)cc2n(C)c1=O	n	x	x	x	n	x	x
CCOc1ccccc1-n1nnnc1SCC(=O)NC(=O)Cc1ccccc1	n	n	n	n	n	n	n
Cc1cc(C)cc(N2C(=O)CSC23C(=O)N(CC(=O)NCCc2ccccc2)c2ccccc23)c1 (centres undefined)	n	x	x	x	n	x	x
O=C(Nc1ccccc1C(F)(F)F)c1cc2ccccc2o1	n	n	n	47	n	n	n
Cc1nn2c(C)c(C(=O)NCC(C)c3ccccc3)cnc2c1-c1ccccc1 (centres undefined)	n	x	x	x	n	x	x
O=C1N=C(N2CCOCC2)S/C1=C/c1ccc(-c2ccc(F)cc2)o1	n	n	u	n	55	n	u
O=C(CN1C(=O)c2ccccc2C1=O)NCCc1c[nH]c2ccccc12	n	n	n	n	n	x	x
CC1Cc2cc(S(=O)(=O)CCC(=O)Nc3ccc(Cl)cc3F)ccc2N1C(=O)C1CC1 (centres undefined)	n	x	x	x	n	x	x
CCn1cc(S(=O)(=O)c2ccc(OC)cc2)c(=O)c2cc(F)c(N3CCC(C)CC3)cc21	n	x	x	x	n	x	x
COc1cc(-c2n[nH]c(=S)n2/N=C/c2cccn2C)cc(OC)c1OC	n	n	n	n	n	n	n
Fc1ccccc1CN1CCN(c2ncccn2)CC1	n	u	98	84	84	u	7.9µM
COc1ccccc1C(=O)Nc1ccnn1C1CCN(CCCc2ccccc2)CC1	n	n	n	33	n	n	n
O=C(COc1ccc2oc(-c3ccccc3)cc(=O)c2c1)Nc1ccccc1	n	n	n	n	n	n	n
CCCCCCc1c(C)c2c(cc(C)c3c(C)coc32)oc1=O	n	x	x	x	n	x	x
CCCCNC(=O)CC(NS(=O)(=O)c1ccc(C)cc1)c1ccco1 (centres undefined)	n	n	n	n	n	x	x
CC(=O)N1CCCC1c1nc2ccccc2n1Cc1c(F)cccc1Cl (centres undefined)	n	x	x	x	n	x	x
CCCCC(=O)Nc1cccc(-c2nc3ccccc3s2)c1	n	x	x	x	x	x	x
Cc1cc(C)c(C)c(OCC(O)CN2CCN(c3ccccn3)CC2)c1 (centres undefined)	n	n	48	92	66	4µM	4µM
Cc1nc2c(C(=O)NCCc3ccc(Cl)cc3)c[nH]n2c(=O)c1Cc1ccccc1F	n	x	x	x	x	x	x
CN1CCN(C(=O)N2c3ccccc3C=Cc3ccccc32)CC1	n	n	n	n	54	n	n
COc1ccc2cc(C(=O)C3CCCN(Cc4cnc(N5CCOCC5)s4)C3)ccc2c1 (centres undefined)	n	n	n	n	36.1	n	n
Oc1ccc(C2CNCc3sccc32)cc1O (centres undefined)	n	71	63	96	84	3.5µM	2.8µM
O=c1[nH]c2ccccc2n1CCCN1CCCCC1	n	n	n	n	n	x	x
COc1ccccc1CNCC(=O)Nc1cc(S(=O)(=O)N2CCOCC2)ccc1Cl	n	n	n	85	n	n	u
CC(C)OC(=O)c1c(NC(=O)c2cc3nc(-c4ccccc4)cc(C(F)(F)F)n3n2)sc2c1CCCC2	n	x	x	x	n	x	x
CSc1cccc(NC(=O)CC(c2ccc(F)cc2)N2Cc3ccccc3C2=O)c1 (centres undefined)	n	x	x	x	n	x	x
